Test results reported in PubChem BioAssay.
Activity calls are given as the source filed them.

Molecular target: NADPH oxidase 2 (Homo sapiens) (UniProt P04839)
Experiment: compounds shifting NOX2 Amplex Red fluorescence – cell-based, HEK293-NOX2, PMA-stimulated, NOX inhibitor project, primary screen (AID 1159); also: test concentration not given here
Conditions: 45 min, higher = more signal, called active from +8 up or from −8 down

NADPH oxidase 2 (Homo sapiens), sequence (P04839 whole entry, looked up): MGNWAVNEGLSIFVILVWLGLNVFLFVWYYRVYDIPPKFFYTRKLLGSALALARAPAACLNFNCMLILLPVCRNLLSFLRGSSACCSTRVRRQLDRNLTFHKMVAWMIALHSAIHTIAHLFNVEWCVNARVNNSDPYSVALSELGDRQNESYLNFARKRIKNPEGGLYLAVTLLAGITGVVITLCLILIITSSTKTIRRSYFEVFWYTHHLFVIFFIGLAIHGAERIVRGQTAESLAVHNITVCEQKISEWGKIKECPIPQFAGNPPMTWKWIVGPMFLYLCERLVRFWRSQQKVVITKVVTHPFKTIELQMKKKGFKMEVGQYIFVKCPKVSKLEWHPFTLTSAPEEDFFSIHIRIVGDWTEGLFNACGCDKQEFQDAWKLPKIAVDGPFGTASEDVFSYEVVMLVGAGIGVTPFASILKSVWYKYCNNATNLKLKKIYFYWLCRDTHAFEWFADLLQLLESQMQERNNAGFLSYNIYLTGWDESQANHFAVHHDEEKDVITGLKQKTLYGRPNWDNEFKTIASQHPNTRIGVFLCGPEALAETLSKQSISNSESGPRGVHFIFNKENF

z-score, inactive:
CC1CC/C=C\[C@H]2OC34C=CCN(C(C)C)C(=O)[C@H]3N(C(C)CO)C(=O)[C@@H]4C2C(=O)O1 (some centres undefined) 0.273
[N-]=[N+]=NCc1ccccc1C[C@]1(C(=O)N2CCCCC2)COC(c2ccc(OCCCO)cc2)=N1 -1.66
O=C1NC(=O)C2C1C=CC(C(O)c1ccc(F)cc1)N2Nc1ccc(Cl)cc1Cl (centres undefined) -0.018
O=C(NCC(F)(F)F)[C@@H]1c2ccccc2C(=O)N(Cc2cc(C(F)(F)F)cc(C(F)(F)F)c2)[C@H]1c1ccc(CO)cc1 0.16
C=CCNC(=O)[C@H]1[C@@H]2C(=O)O[C@@H](c3ccccc3)[C@@H](c3ccccc3)N2[C@@H](c2ccc(O)cc2)[C@]12C(=O)N(C(=O)OCCOC)c1ccc(C#Cc3ccc(OC)cc3)cc12 1.62
COCCOC(=O)N1C(=O)[C@@]2(c3cc(C#CCNC(N)=O)ccc31)[C@H](C(N)=O)[C@H]1C(=O)O[C@H](c3ccccc3)[C@H](c3ccccc3)N1[C@@H]2c1ccc(O)cc1 0.161
CC(C)(C)OC(=O)CC[C@@]1(C(N)=O)N=C(c2ccc(OCCCO)cc2)O[C@@H]1c1ccccc1CN=[N+]=[N-] 1.11
COC(=O)[C@@]1(Cc2ccc(F)cc2)[C@H]2c3cc(C(=O)N(C)C)n(CCF)c3C[C@H]2CN1C(=O)c1ccccc1 0.532
COc1ccc(C(=O)Nc2cccc(CN3C(=O)[C@]4(O[C@H](CC(=O)N(CCO)Cc5ccccc5)[C@@H]([Si](C)(C)c5ccc(OC)cc5)[C@@H]4C)c4ccccc43)c2)cc1 0.936
[N-]=[N+]=NCc1ccccc1C[C@@]1(C(=O)NCCN2CCOCC2)N=C(c2ccc(OCCCO)cc2)O[C@@H]1c1ccccc1 -1.48
COC(=O)C1(CC(C)C)C=C2C(=C(C)C(=O)C2C)CN1 (centres undefined) 0.425
COC(=O)C(CC#Cc1ccc2c(c1)[C@]1(C(=O)N2)[C@H](c2ccc(OCCO)cc2)N2[C@H](c3ccccc3)[C@H](c3ccccc3)OC(=O)[C@H]2[C@@H]1C(N)=O)C(=O)OC 1.56
CCCN1C(=O)[C@@]2(c3ccc([N+](=O)[O-])cc3)CC(=O)N(C3CCCCC3)[C@@H]2c2ccc(CO)cc21 -0.955
C=CCNC(=O)[C@H]1[C@@H]2C(=O)O[C@@H](c3ccccc3)[C@@H](c3ccccc3)N2[C@@H](c2ccc(OCCO)cc2)[C@]12C(=O)N(C(=O)OCCOC)c1ccc(C#CCC(C(=O)OC)C(=O)OC)cc12 1.64
C=CCOC(=O)[C@H]1[C@@H]2C(=O)O[C@@H](c3ccccc3)[C@@H](c3ccccc3)N2[C@@H](c2ccc(OCCOC(=O)[C@H]3C[C@H]4C(=O)NCC(=O)N4[C@H]3c3ccc(O)cc3)cc2)[C@]12C(=O)Nc1ccccc12 2.06
COc1ccc(C(=O)Nc2ccc(CN3C(=O)[C@@]4(O[C@@H](CC(=O)N(CCO)Cc5ccccc5)[C@H]([Si](C)(C)c5ccc(OC)cc5)[C@H]4C)c4ccccc43)cc2)cc1 1.06
CCOC(=O)C1=CCC(c2ccncc2)N(S(=O)(=O)c2ccc(C)cc2)C1 (centres undefined) 0.168
O=C1O[C@H](c2ccccc2)[C@H](c2ccccc2)N2[C@H]1[C@@H](C(=O)O)[C@]1(C(=O)Nc3ccc(C#CC4(O)CCCCCC4)cc31)[C@H]2c1ccccc1OCCO 2.49
O=C1O[C@H](c2ccccc2)[C@H](c2ccccc2)N2[C@H]1[C@@H](C(=O)O)[C@]1(C(=O)Nc3ccccc31)[C@H]2c1ccc(OCCO)cc1 0.388
CCCCCCc1nc(-c2ccc(OC)nc2)c(C)c2c1[Si](C(C)C)(C(C)C)OC2 -1.98
COC(=O)Cn1c(C(=O)N(C)C)cc2c1C[C@H]1CN(C(=O)c3ccccc3)[C@@](Cc3ccccc3)(C(=O)OC)[C@@H]21 0.363
COc1ccc([Si](C)(C)[C@H]2[C@H](CC(=O)N3CCC[C@H]3CO)O[C@@]3(C(=O)N(C)c4ccccc43)[C@@H]2C)cc1 1.4
C=CC[C@H](OC(=O)Nc1ccc(SC)cc1)c1ccc(O)c(F)c1 -5.66
Cc1ccc(S(=O)(=O)N2[C@@H](c3ccccc3)C(C(=O)O)=CC[C@H]2c2ccc(F)cc2)cc1 0.0361
